Assay outcomes: PubChem, National Center for Advancing Translational Sciences (NCATS)
Many of the other results were omitted from the sample, so hits are more common in it than they were.
Methyltransferases: Primary Screen for Target Class Profiling of Small Molecule Inhibitors of Methyltransferases. 25,000 tested, 3.9% active. calls only at 40 µM. purified enzyme, MTase-Glo SAH luminescence; active compounds read low; call rule not given here
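Each enzyme was reacted with SAM and its substrate, with compounds tested once at 40 uM; SAH formed was read by MTase-Glo luminescence.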
Calls only.

Screening Cc1ccsc1CCNC(=O)Cn1c(=O)oc2cc(S(=O)(=O)N3CCCC3)ccc21 returned Methyltransferases active.
Screening CC(C)Cn1c(=O)c2ccc(C(=O)NC3CCCCC3)cc2n2c(=O)n(CC(=O)NC(C)C)nc12 returned Methyltransferases inactive.
`CCOc1cc2ncc(C#N)c(Nc3ccc(OCc4ccccn4)c(Cl)c3)c2cc1NC(=O)/C=C/CN(C)C` gave Methyltransferases inactive.
CCOC(=O)c1cc2n(n1)CC(C)(C(=O)NCc1ccccc1OC)N(c1ccc(OCC)cc1)C2=O (stereo not drawn) was read as Methyltransferases inactive.
COc1ccc(/C=C/c2nc(NCCCN(C)C)c3ccccc3n2)cc1 was read as Methyltransferases active.
For Cc1c(C)c(NCC(=O)N(C)C2CCN(Cc3ccc(C(N)=O)cc3)CC2)c(C)c(C)c1N the results were Methyltransferases inactive.
COc1cc2nc(N3CCCN(C)CC3)nc(NC3CCN(Cc4ccccc4)CC3)c2cc1OC was read as Methyltransferases active.
For COc1ccc(C(=O)CSc2nnc3n(C)c(=O)c4ccc(C(=O)NC5CCCCC5)cc4n23)cc1 the results were Methyltransferases inactive.
For COc1ccc(C(=O)NCCn2c(C)cnc2-c2ccccc2)cn1 the results were Methyltransferases inactive.
Screening Cc1cccc(CN2C(=O)c3ccc(-c4ccco4)n3CC2(C)C(=O)NC2CCCCC2)c1 (stereo not drawn) returned Methyltransferases inactive.
`CCC(C)NC(=O)c1ccc2c(=O)n(Cc3ccccc3)c3nn(Cc4cccc(OC)c4)c(=O)n3c2c1` (stereo not drawn) gave Methyltransferases inactive.
For CN1C(=O)c2cc(C(=O)NCCCN3CCCCC3)nn2CC1(C)C(=O)NC1CCCCC1 (stereo not drawn) the results were Methyltransferases inactive.
COc1ccc(NC(=O)Cn2nc3n(CC(C)C)c(=O)c4ccccc4n3c2=O)cc1OC was read as Methyltransferases inactive.
Screening CC1(C(=O)NCc2ccccc2)Cn2cnc(C(=O)NCCc3ccc(Cl)cc3)c2C(=O)N1C1CC1 (stereo not drawn) returned Methyltransferases inactive.
C=CC(=O)Nc1cccc(CN2C(=O)N(c3c(Cl)c(OC)cc(OC)c3Cl)Cc3cnc(NCCCCN(CC)CC)nc32)c1 was read as Methyltransferases active.
O=C(c1ccnc(-c2ccncc2)c1)N1CCCC1 was read as Methyltransferases inactive.
For COc1ccccc1-c1ccc(C(=O)N2CCC(C(=O)Nc3ccccc3Cl)CC2)cc1 the results were Methyltransferases inactive.
Screening CC(C)CNC(=O)c1ccc2c(=O)n(C(C)C)c3nn(CC(=O)Nc4ccc(Cl)cc4)c(=O)n3c2c1 returned Methyltransferases inactive.
Screening COCCN1C(=O)c2c(-n3cccc3)c3cc(C)ccc3n2CC1(C)C(=O)NCCC(C)C (stereo not drawn) returned Methyltransferases inactive.
For CN(C)c1ccc(C(=O)NC[C@H]2O[C@@H](CO)[C@@H](O)[C@H]2N(C)CCc2ccccc2)cc1 the results were Methyltransferases inactive.
Screening COC(=O)c1ccc(O[C@@H]2O[C@H](CO)[C@@H](O)[C@H](O)[C@H]2O)c(OC)c1 returned Methyltransferases inactive.
Screening Cc1cc(C(=O)N2CCc3ncnc(N4CCOCC4)c3CC2)n(C)n1 returned Methyltransferases inactive.
For COc1ccc(OC)c2c1cc1n2CC(C)(C(=O)NC2CCCCC2)N(Cc2ccccn2)C1=O (stereo not drawn) the results were Methyltransferases active.
CC(C)NC(=O)c1ccc2c(=O)n(C(C)C)c3nn(CC(=O)Nc4ccccc4Cl)c(=O)n3c2c1 was read as Methyltransferases inactive.
`Cc1cc(O)c2c(c1)C(=O)c1cc(O)cc(O)c1C2=O` gave Methyltransferases active.
Screening CCOC(=O)c1cc2n(n1)CC(C)(C(=O)NCCCOC)N(c1ccc(F)cc1C)C2=O (stereo not drawn) returned Methyltransferases inactive.
CCCn1c(=O)c2ccc(C(=O)NC3CCCCC3)cc2n2c(=O)n(Cc3ccccc3Cl)nc12 was read as Methyltransferases inactive.
`Cc1ccc(C(=O)Cn2nc3n(CC(C)C)c(=O)c4ccc(C(=O)NC5CCCC5)cc4n3c2=O)cc1` gave Methyltransferases inactive.
For CC(c1ccccc1)N1C(=O)c2ccccc2CC1(C)C(=O)NC1CCCCCC1 (stereo not drawn) the results were Methyltransferases inactive.
For C[C@@H]1CN(c2ccc(C(=O)N3CCC(N4CCOCC4)CC3)cn2)C[C@H](C)O1 the results were Methyltransferases inactive.
`CC12CC(O)C(O)C=C1c1cc(O)cc(O)c1C(=O)O2` (stereo not drawn) gave Methyltransferases inactive.
COc1cccc(CCC(=O)N2CCC3(CC2)N=C(c2ccccc2)NO3)c1 was read as Methyltransferases inactive.
For O=S(=O)(c1ccccc1)c1nnn2c1nc(N1CCCC1)c1cc(Cl)ccc12 the results were Methyltransferases inactive.
